HIF act – HIF pathway transcriptional activation; U2OS HRE-luciferase reporter, luminescence; normalized: DMSO 0%, desferrioxamine 100%; activation, % at 7.5 µM (by protocol); actives 0.32% (n = 300,000);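 active means mean activation of at least 10% of the iron chelator positive control signal, with at least half of replicates also reaching 10%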
697 NFkB inh – lowers PMA/ionomycin-induced NF-kB signal in 697 B cells; 697 B-cell NF-kB luciferase reporter, 16 h; inhibition, % at 4 µM; actives 0.33% (n = 330,000); AID 435022; in the data active means inhibition above about 35%
Jurkat NFkB inh – inhibitors of the PMA/ionomycin-induced NF-kB reporter in Jurkat cells | PMA/ionomycin-induced NF-kB luciferase reporter, luminescence | inhibition, % at 4 µM | actives 0.53% (n = 330,000) | AID 435003; in the data active means inhibition above about 50%
CFTR F508del cor – correctors of CFTR F508del function in bronchial epithelial cells; CFBE cells, YFP halide quenching; stimulated with forskolin plus potentiator P3; % fluorescence drop versus neutral controls; activity (quench increase), % at 7.58 µM; actives 0.36% (n = 350,000); AID 720511;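 active means mean added fluorescence quench of at least 8% versus neutral control, with both replicates also reaching 8%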;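 further: cells transiently co-express mutant CFTR-F508del with the halide-sensitive YFP; corrector assay measuring rescue of mutant channel to the surface after 24 h compound exposure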
Jurkat NFkB conf – lowers PMA/ionomycin-induced NF-kB signal in Jurkat cells. inhibition, % at 4 µM. Jurkat NF-kB luciferase, 16 h. shares compounds with Jurkat NFkB inh. actives 27% (n = 2,700);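 active means inhibition reaching about 45% at 4 µM in either replicate, limit read from the data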;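 further: plate controls were PMA/ionomycin stimulated DMSO wells for no effect and unstimulated DMSO wells for full effect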
697 NFkB conf – lowers PMA/ionomycin-induced NF-kB signal in 697 B cells. shares compounds with 697 NFkB inh. 697 B-cell NF-kB luciferase, 16 h. inhibition, % at 4 µM. actives 35% (n = 2,000); in the data active means inhibition mostly above about 28%, no sharp cut-off; inactive means mostly below about 22%
An asterisk follows results filed as active; i = inactive; ? = inconclusive; / = not tested or not shown. Hits are enriched below; roughly 0.93% of the tested compounds scored in any of these assays.

SMILES	HIF act	697 NFkB inh	Jurkat NFkB inh	CFTR F508del cor	Jurkat NFkB conf	697 NFkB conf
O=c1c2ccccc2oc2ccc(Oc3ccccc3)cc12	3.0	-223.7	-159.7	0.7	-121.2	/
O=C(CCN1C(=O)C2CCCCC2C1=O)Nc1nc2ccc(F)cc2s1 (stereo not drawn)	/	-243.1	-168.1	0.5	-47.7	/
COc1ccc(CC(=O)Nc2cccc(-c3nnc(-c4cccc(C)c4)o3)c2)cc1OC	1.4	-82.9	50.6*	/	60.6*	/
O=C(Nc1ccc(S(=O)(=O)N2CCCCC2)cc1)c1ccc(CN2CCc3ccccc3C2)cc1	-0.3	10.3	79.7*	/	77.7*	/
COc1ccc(C(C(=O)NC2CCCCC2)N(C(=O)CCl)c2ccc(Cl)cc2)cc1 (stereo not drawn)	-0.4	92.4*	75.9*	/	19.5	19.2*
Cc1ccc(-c2cc(-c3ccccc3)no2)cc1	-0.8	-426.0	-203.1	2.2	-149.4	-362.1
Cc1cccc(/C=N/Nc2cc(N3CCOCC3)nc(N3CCOCC3)n2)c1	-0.6	58.3*	66.4*	-12.2	9.1	7.2
Nc1cccc2c1C(=O)N(CCOc1ccccc1F)C2=O	-1.0	-318.9	-182.9	0.9	-119.7	-360.0
COc1cc(/C=N/O)ccc1OCc1ccc(C(=O)O)cc1	-3.7	84.8*	85.4*	/	67.1*	48.4*
Cn1nnc(-c2ccc(OCc3ccccc3F)cc2)n1	1.4	-173.9	-169.4	/	-88.5	/
Cc1nn(C)cc1NC(=O)C[C@@H]1CC[C@H]2[C@@H](COc3ccc(NC(=O)NC(C)C)cc3C(=O)N2C)O1	/	/	/	-1.2	/	/
Cc1ccc(/C=C2\SC(=S)N(CC(=O)Nc3cccnc3)C2=O)cc1	-0.2	-1.5	0.7	4.3	/	/
COc1cc(NC(=O)COc2cc(O)c3c(c2)OC(C)(C)CC3=O)cc(OC)c1OC	1.0	59.5*	57.5*	1.4	75.7*	47.8*
CO[C@@H]1CN(C)C(=O)c2ccc(NC(=O)C3CC3)cc2OC[C@@H](C)N(C(=O)c2ccccc2F)C[C@@H]1C	/	/	/	-1.3	/	/
CN1CCN(c2ccc(NC(=O)c3ccc4ccccc4c3)cc2)CC1	-4.6	-225.3	-155.3	0.9	-48.5	/
CCC(C)C(NC(=O)c1ccccc1NC(=O)c1ccc(OC)cc1)C(=O)NCc1ccco1 (stereo not drawn)	/	3.0	1.7	/	/	/
CCCCCOC(=O)c1[nH]c2c(c1C)C(=O)CC(c1ccco1)C2 (stereo not drawn)	2.4	-321.7	66.7*	/	49.0*	7.5
O=C(C[C@H]1C=C[C@@H](NC(=O)Nc2ccc(F)cc2)[C@H](CO)O1)NCc1cccc(F)c1	/	/	/	4.4	/	/
COc1ccccc1S(=O)(=O)Cc1ccc(C(=O)N2CCN(c3ccc(C)cc3)C(C)C2)o1 (stereo not drawn)	0.0	-11.6	-4.4	1.2	/	/
COc1ccc2nc(NC(=S)N(C)C)sc2c1	1.0	-319.3	-169.6	/	-51.8	-226.0
CCc1ccc2oc(-c3ccc(OC)cc3)cc(=Nc3c(C)n(C)n(-c4ccccc4)c3=O)c2c1	-2.4	-235.6	-232.2	4.2	-115.0	/
Cc1ccc(-c2nc3ccc([N+](=O)[O-])cc3[nH]2)cc1	-5.3	-303.6	-211.8	0.9	-116.3	-432.5
Cc1ccc2nc(SCC(=O)c3ccccc3)nc(=O)n2c1	?	-97.3	-224.6	-7.3	-75.0	/
Cc1cc(N2CCOCC2)n2ncc(-c3ccc(Cl)cc3)c2n1	/	-360.9	-157.4	-3.2	-24.3	-229.8
O=c1oc2ccccc2cc1-c1ccc(O)cc1	3.1	-107.5	-64.1	/	/	/
SMILES	HIF act	697 NFkB inh	Jurkat NFkB inh	CFTR F508del cor	Jurkat NFkB conf	697 NFkB conf
O=C(Cc1ccccc1)N1CC(=O)N2[C@H](C1)[C@@H](c1ccc(-c3cccc(F)c3)cc1)[C@@H]2CO	/	/	/	1.6	/	/
COc1ccc(O)c(C(=O)CC(=O)c2ccccc2)c1	0.1	-251.2	-157.6	/	-107.9	-196.1
CC(OC(=O)c1ccc2c(c1)OCCO2)C(=O)c1ccccc1 (stereo not drawn)	3.6	-191.5	-152.2	-3.3	-121.7	/
COc1c2c(cc3oc(=O)c4c5ccc(O)cc5oc4c13)OC(C)(C)CC2	3.8	-347.4	-375.6	-0.9	-123.9	-376.7
O=C(Nc1ncc(Cc2ccccc2)s1)c1cccs1	0.4	-325.9	-172.7	/	-116.4	-247.8
Cc1ccc(-c2noc(-c3ccccc3Br)n2)cc1	/	-280.6	-179.1	/	-122.7	-253.1
COc1ccc2cc3cc(C(=O)N4CC(C)CC(C)C4)oc3nc2c1 (stereo not drawn)	3.6	-56.9	-45.9	/	/	/
CN(C)c1ccc(-c2noc(-c3ccccc3O)n2)cc1	-4.4	-369.6	-167.2	/	-119.0	-300.4
CC1Cc2cc(-c3csc(NC(=O)Cc4cccs4)n3)ccc2N1S(C)(=O)=O (stereo not drawn)	0.4	56.0*	57.1*	/	76.2*	23.8
Cc1ccc2[nH]c3c(N4CCc5ccccc5C4)ncnc3c2c1	3.5	-22.3	34.2	/	/	/
C[C@H]1CN([C@@H](C)CO)S(=O)(=O)c2ccc(C#CC(C)(C)O)cc2O[C@@H]1CN(C)C(=O)C1CC1	/	/	/	4.0	/	/
O=C(Nc1ccc2ccccc2c1)C(c1ccccc1)C1CCCC1 (stereo not drawn)	-0.3	-258.3	-8.8	/	/	-220.0
Nc1c(-c2ccc(Cl)cc2)cnc2c(-c3ccccc3)cnn12	3.0	-266.7	-172.4	0.0	-156.3	-262.1
O=C(Nc1ccc2c(c1)CCC2)Nc1ccccc1F	1.7	-307.1	-233.4	-3.4	-111.3	-356.1
CCC(C)NC(=O)c1cc(-c2ccc(OC)cc2)on1 (stereo not drawn)	1.2	-94.1	-131.7	/	/	/
C[C@@H]1CN([C@H](C)CO)C(=O)c2cccc(NC(=O)C3CC3)c2O[C@@H]1CN(C)CC1CCCCC1	/	/	/	3.4	/	/
COc1cccc(C(=O)Nc2ccc3c(C)cc(=O)oc3c2)c1	1.2	-131.5	-177.6	-4.9	-111.4	/
Clc1ccc(/C=C/c2nc3ccccc3[nH]2)cc1	-3.5	-366.1	-194.8	/	-110.7	-332.6
O=C(Nc1nc2ccccc2s1)c1ccccc1	-1.5	-261.2	-219.7	-1.3	-147.2	-310.5
COc1ccc(C2C(O)C(c3c[nH]c4ccccc34)=NN2C(=O)CCl)cc1 (stereo not drawn)	-5.5	97.4*	100.4*	2.5	-2.0	-153.4
O=C(Nc1ccc2ccccc2c1)c1ccccc1F	-1.2	-328.1	-220.5	-3.2	-134.9	-321.8
Clc1ccc(OCCN2CCN(c3ncnc4sccc34)CC2)cc1	0.2	100.4*	66.8*	/	75.7*	96.3*
c1ccc(-c2noc(-c3ccc4c(c3)OCO4)n2)cc1	0.5	-342.2	-182.1	/	-112.5	-274.6
CCS(=O)(=O)Nc1ccc2c(c1)C(=O)N(C)[C@H]1CC[C@H](CC(=O)OC)O[C@@H]1CO2	/	/	/	-0.2	/	/
OCCNc1nc2ccccc2nc1NCCO	-0.3	-2.4	-10.0	-1.4	/	/
SMILES	HIF act	697 NFkB inh	Jurkat NFkB inh	CFTR F508del cor	Jurkat NFkB conf	697 NFkB conf
COc1ccc2nc(NC(=O)c3ccoc3C)sc2c1	-0.1	-251.4	-190.5	4.3	-92.0	-324.0
CCOC(=O)CSC1=C(C#N)C(c2ccc(Cl)cc2)CC(=O)N1 (stereo not drawn)	0.3	-4.0	-1.0	-1.0	/	/
COC(=O)c1cn[nH]c1NC(=S)Nc1ccc(C)cc1Cl	1.6	-413.0	-205.2	/	-142.8	-232.6
CN(C)c1ccc(/C=N/N=C/c2ccccc2O)cc1	2.7	-256.2	-161.3	/	-30.0	-50.3
C[C@H]1CN([C@@H](C)CO)S(=O)(=O)c2ccc(-c3ccc(F)cc3)cc2O[C@@H]1CN(C)C(=O)C1CCCCC1	/	/	/	2.8	/	/
O=C(Nc1nc2cc3c(cc2s1)OCCO3)C1CCCCC1	/	-348.3	-233.2	0.1	-110.8	-371.2

Screening data from PubChem BioAssay.
